This is a sample that favours compounds with a hit; in the whole collection about 2.1% have one here.
Ecoli rRNA inh: inhibitors of bacterial rRNA selective over humanized ribosomes; AID 720706; E. coli WT GFP vs humanized-ribosome RFP mutants, fluorescence, 24 h; stronger effect = lower value; DMSO median 0, no signal -100; 350,000 compounds, 1.6% hits; GFP signal change (wild-type ribosome), % (test concentration not listed);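 active = significant combined selectivity score with lowered wild-type GFP, culture density cut under 30%, mutant RFP and density less affected; inactive = any of these conditions unmet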
F508del corr: CFTR F508del correction in bronchial cells | CFBE cells, YFP halide quenching; stimulated with forskolin plus potentiator P3; % fluorescence drop versus neutral controls | activity (quench increase), % at 7.58 µM | AID 720511 | 350,000 compounds, 0.36% hits;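 active = mean added fluorescence quench of at least 8% versus neutral control, with both replicates also reaching 8%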;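 note: cells transiently co-express mutant CFTR-F508del with the halide-sensitive YFP; corrector assay measuring rescue of mutant channel to the surface after 24 h compound exposure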
PvdQ inh: P. aeruginosa PvdQ acylase inhibition; purified PvdQ acylase, fluorescence plate reader; inhibition, % at 10 µM; 340,000 compounds, 0.063% hits; in the data active = inhibition above about 30%, passing the limit was not always enough
ARNT TACC3 PPI: disrupts binding between human ARNT and TACC3; 390,000 compounds, 0.66% hits; AID 623870; inhibition, % at 9.99 µM; AlphaScreen His-ARNT PAS-B/GST-TACC3 binding, luminescence; TACC3 fragment carries E629A point mutation;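 active = mean inhibition of replicates at least 50% and at least half of replicates each reaching 50%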
ERAP1 HTS inh: ERAP1 (human) enzyme inhibition | Q9NZ08 | recombinant ERAP1, Leu-AMC fluorescence, 60 min | inhibition, % at 10.7 µM | 340,000 compounds, 0.15% hits | AID 652197;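 active = mean replicate inhibition of at least 30%, or all replicates individually reaching that 30% level; inactive = mean below 30% and not every replicate reaching it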
Target sequence (Q9NZ08 whole entry, looked up): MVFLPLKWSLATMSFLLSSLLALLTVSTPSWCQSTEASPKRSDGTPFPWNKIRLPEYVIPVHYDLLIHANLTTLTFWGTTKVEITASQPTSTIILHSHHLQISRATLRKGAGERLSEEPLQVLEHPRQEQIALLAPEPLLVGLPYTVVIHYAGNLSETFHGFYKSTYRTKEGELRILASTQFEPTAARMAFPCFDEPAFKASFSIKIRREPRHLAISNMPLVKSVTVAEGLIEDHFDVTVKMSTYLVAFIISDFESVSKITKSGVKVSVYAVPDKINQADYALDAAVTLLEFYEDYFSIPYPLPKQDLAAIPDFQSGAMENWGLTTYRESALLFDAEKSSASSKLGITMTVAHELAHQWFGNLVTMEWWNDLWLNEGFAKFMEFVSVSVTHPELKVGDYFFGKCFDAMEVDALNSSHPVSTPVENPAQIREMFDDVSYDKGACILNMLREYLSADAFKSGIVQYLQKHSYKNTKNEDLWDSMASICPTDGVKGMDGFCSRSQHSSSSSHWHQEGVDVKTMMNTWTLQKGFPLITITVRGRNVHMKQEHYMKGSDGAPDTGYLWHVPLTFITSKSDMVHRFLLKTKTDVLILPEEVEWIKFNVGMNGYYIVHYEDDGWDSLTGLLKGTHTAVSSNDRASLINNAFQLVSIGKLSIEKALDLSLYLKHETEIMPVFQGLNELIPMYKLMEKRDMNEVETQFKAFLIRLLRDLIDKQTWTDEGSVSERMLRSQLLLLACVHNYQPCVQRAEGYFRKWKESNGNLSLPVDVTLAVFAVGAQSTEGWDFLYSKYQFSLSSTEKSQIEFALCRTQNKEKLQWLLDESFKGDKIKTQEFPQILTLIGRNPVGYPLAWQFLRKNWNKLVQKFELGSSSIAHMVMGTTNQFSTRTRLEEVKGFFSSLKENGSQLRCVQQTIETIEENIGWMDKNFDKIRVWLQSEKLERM
AlphaScreen ctr: interferes with AlphaScreen signal, flagging false ARNT-TACC3 hits | His-ARNT PASB-GST AlphaScreen artifact counter-screen, luminescence | AID 651705 | 1,200 compounds, 50% hits | shares compounds with ARNT TACC3 PPI | AC50, µM (titrated, usually from 68 µM);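 active = every separate test run was called active for a drop in luminescence, with AC50 within twice the top valid dose, actives reach about 71 µM in these data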
Numbers stand for hits; n = inactive; x = no result shown; + = active, no number.

SMILES | Ecoli rRNA inh | F508del corr | PvdQ inh | ARNT TACC3 PPI | ERAP1 HTS inh | AlphaScreen ctr
CN1CCN(c2nc(-c3ccccn3)nnc2-c2ccccc2)CC1 | x | x | x | x | x | 0.55µM
CC1(c2ccccc2)NC(=O)N(CC(=O)Nc2nc(-c3ccccn3)cs2)C1=O (stereo not given) | n | n | n | 61 | n | 56µM
O=C(Cc1ccccc1)Nc1nnc(-c2ccco2)o1 | n | n | n | 65 | n | n
CCOc1cc(/C=N/NC(=O)CSc2cccc3cccnc23)ccc1O | n | n | n | 63 | n | n
O=[N+]([O-])c1cc(-c2nnc(Nc3ccccc3)c3ccccc23)ccc1N1CCOCC1 | n | n | n | n | n | x
c1ccc(-c2nnc(-c3ccccn3)nc2NCc2cccnc2)cc1 | x | x | x | x | x | 0.689µM
CCc1ccc2c(c1)C1(NN=C(c3ccc(C)cc3)S1)C(=O)N2 (stereo not given) | x | x | n | 61.0 | x | 2.78µM
CCCC#Cc1cnc2c(c1)C(=O)N([C@@H](C)CO)C[C@H](C)[C@@H](CN(C)C(=O)c1cccc(F)c1)O2 | n | n | x | n | n | x
CCOCC(=O)Nc1ccccc1C(=O)OCC | x | x | n | n | x | x
CN(C)c1ccc2c(c1)[C@@H]1C[C@@H](CC(=O)N3CCCCC3)O[C@H](CO)[C@@H]1O2 | n | n | x | x | n | x
CNC[C@H]1Oc2c(NS(C)(=O)=O)cccc2C(=O)N([C@@H](C)CO)C[C@@H]1C | n | n | x | n | n | x
COc1ccc(-c2[nH]ncc2/C=N\NC(=O)c2cccs2)cc1OC | n | n | n | 51.2 | n | n
O=S(=O)(N[C@H]1CC[C@H](CCn2cc(-c3ccccn3)nn2)O[C@@H]1CO)c1cccc(Cl)c1 | n | n | x | 108.5 | n | 48.6µM
O=[N+]([O-])c1ccccc1CCc1ccccc1[N+](=O)[O-] | n | n | n | n | n | x
S=C(Nc1ccc(Cl)c(Cl)c1)NC1CCCCC1 | n | n | n | n | n | x
OCC1CCN(Cc2ccc(O)c3ncccc23)CC1 | x | x | x | x | x | 0.405µM
CN1CCN(C2CCN(Cc3ccc(O)c4ncccc34)CC2)CC1 | n | n | n | 64.7 | n | 14.4µM
c1cncc(-c2ccc(C3[C@H]4CNC[C@@H]3N4CC3CCCCC3)cc2)c1 (stereo not given in full) | n | n | x | x | n | x
O=C(N[C@@H]1CC[C@@H](CCn2cc(-c3ccccn3)nn2)O[C@H]1CO)c1cccnc1 | n | n | x | 70.9 | n | 36.6µM
C[C@@H]1CCCCO[C@@H](CN(C)C(=O)CCCN(C)C)[C@H](C)CN([C@H](C)CO)C(=O)c2cc(NC(=O)Nc3ccc(C(F)(F)F)cc3)ccc2O1 | n | n | x | n | x | x
N#C[C@H]1[C@H](c2ccccc2-c2ccc(F)cc2)[C@@H](CO)N1C(=O)Cc1cccnc1 | n | n | x | x | n | x
CO[C@@H]1CN(C)C(=O)c2ccc(NC(=O)C3CCCCC3)cc2OC[C@H](C)N(Cc2cccnc2)C[C@@H]1C | n | n | x | x | x | x
O=S(=O)(N[C@@H]1CC[C@@H](CCn2cc(-c3ccccn3)nn2)O[C@H]1CO)c1cccc(F)c1 | n | n | x | 91.5 | n | 59.9µM
CC(C)C(=O)N(Cc1ccccc1)c1ccccn1 | x | x | n | n | x | x
O=C(Nc1ccc(F)cc1)N[C@H]1CC[C@@H](CCNC(=O)c2ccccc2F)O[C@H]1CO | n | n | x | x | n | x
SMILES | Ecoli rRNA inh | F508del corr | PvdQ inh | ARNT TACC3 PPI | ERAP1 HTS inh | AlphaScreen ctr
Cc1ccc(CNc2nc(-c3ccccn3)nnc2-c2ccccc2)cc1C | x | x | x | x | x | 2.75µM
C/C=C/c1ccc([C@H]2[C@@H](CO)N(Cc3ccccn3)[C@H]2CNC(=O)CC)cc1 | n | n | x | 41.4 | x | n
CO[C@H]1CN(C)C(=O)c2cc(C#N)ccc2OCC[C@@H]2CC[C@H](OC)[C@@H](CN(C)C(=O)[C@H]1C)O2 | n | x | x | n | n | x
O=S(=O)(N[C@H]1CC[C@@H](CCn2cc(-c3ccccn3)nn2)O[C@@H]1CO)c1cccc(Cl)c1 | n | n | x | 95.5 | n | 47.6µM
COc1cc(C2Nc3ccccc3C(=O)N2NS(C)(=O)=O)c([N+](=O)[O-])cc1OC (stereo not given) | n | n | n | + | n | n
Cc1ccc(CNc2nc(-c3ccccn3)nnc2-c2ccccc2)cc1 | x | x | x | x | x | 1.46µM
Cc1ccc(NC(=S)NCc2ccccn2)cc1 | x | x | n | n | x | x
COc1ccc(N(CC(=O)Nc2ccccc2C(=O)N2CCOCC2)S(=O)(=O)c2ccc(F)cc2)cc1 | x | x | n | n | x | x
CC(C)(C)Nc1nc(N2CCCC2)nc(N2CCCC2)n1 | x | x | n | n | x | x
